This is an account of results in PubChem BioAssay (NCATS).

SMILES strings stand for the structures. Records with an inconclusive call do not appear. Activity calls are given as the source filed them. Calls come from the whole dose curve; as a rule, active = well fitted inhibition curve with a large enough effect; inconclusive = small, poorly fitted or top-dose-only effect; inactive = flat fitted curve, though single readings scatter.
% is set by controls: 0 for no effect and ±100 for the full control effect; potency is the fitted concentration of half-maximal effect.

The test relates to KB-3-1. In words: Cytotoxic Profiling of Annotated Libraries Using Quantitative High-Throughput Screening (AID 1296008). Note: nearly all actives have a fitted effect of over 60% in size. Particulars: Five cell lines viability, CellTiter-Glo ATP luminescence, 48-72 h; max response: active compounds read low. In a few lines:
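Compounds were pin-transferred onto cells and incubated 48 or 72 hr at 37 degree Celsius, 95% humidity. CellTiter-Glo was added, plates sat 10 min at room temperature, then ATP-coupled luminescence was imaged as the viability read-out.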
With `Nc1nc2c(nc(Br)n2[C@@H]2O[C@@H]3COP(=O)(O)O[C@H]3[C@H]2O)c(=O)[nH]1`, the call was inactive. As for `COc1ccc(C2Oc3c(OC)cc(CCCO)cc3C2COC2OC(CO)C(O)C(O)C2O)cc1OC` (stereo unspecified), the max response was -12.2% (inactive). For the compound `COc1cc(CCc2cc(NC(=O)c3ccc(N4CC(C)NC(C)C4)cc3)n[nH]2)cc(OC)c1` (stereo unspecified), the Potency is 11.6 µM (active). In the case of `CC(C)(Cc1ccccc1)NCC(O)c1ccc(O)c(NS(C)(=O)=O)c1` (stereo unspecified), the max response is -4.4% (inactive). Consider `CC1=CC2/C=C(\C)CCC(O)C(=O)C(O)CC(=O)C23C(=O)NC(CC(C)C)C3C1C` (stereo unspecified), for which the max response was 2.51% (inactive).

As to `O=C(N[C@H]1CCN(C(=O)c2cc(C(F)(F)F)cc(C(F)(F)F)c2)[C@H](Cc2ccc(Cl)cc2)C1)c1ccnc2ccccc12`, the max response is -7.03% (inactive). Regarding `C/C(=C/CO)CCC1C(C)CCC2C(C)(C)CCCC12C` (stereo unspecified), the max response is 6.99% (inactive).

On to `CC[C@@H]1C[C@]1(NC(=O)[C@@H]1C[C@@H]2CN1C(=O)[C@H](C(C)(C)C)NC(=O)OCC(C)(C)CCCCc1cccc3c1CN(C3)C(=O)O2)C(=O)NS(=O)(=O)C1CC1`, for which the max response was -19.5% (inactive). Consider `O=C(CSc1nc2ccccc2c(=O)n1-c1ccccc1)Nc1ccc2c(c1)CCC2`, for which the compound was called inactive.

Regarding `CC(C)/C=C1\NC(=O)C(C(C)C)n2c1nc1ccccc1c2=O` (stereo unspecified), the max response is -2.24% (inactive). With `Cc1cc(F)ccc1-c1nc(NCCN=C(N)NC#N)nc2c1ccc(=O)n2-c1c(F)cccc1F`, the max response was 0.209% (inactive).
